Laboratory results reported in PubChem BioAssay (NCATS).
Values joined by “and” are separate entries in the source; they are usually repeats but may differ in a detail not shown here. Equal entries are not always repeated. Results filed as inconclusive are left out. A call without a number means that no potency is given here. A structure can be active in one record and inactive in another. Active and inactive are the calls of the source. Calls follow the shape of the dose curve; as a rule, active = well fitted curve in the direction sought with a large enough effect; inconclusive = small, poorly fitted or top-dose-only effect, or another doubt; inactive = no such curve, though single readings can be large; an effect the other way counts as inactive or inconclusive.

Tests used:
[1] = target: Luciferin 4-monooxygenase (Photinus pyralis) (UniProt P08659); experiment: Primary firefly luciferase (FLuc) qHTS assay for identification of artifact compounds. (AID 1845220); conditions: outcome: dose series up to 54.1 µM unless noted; also: nearly all actives have a fitted effect of over 60% in size; as to activity change, negative = inhibition: series mostly up to about 54 µM
How it was run: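 Enzymatic FLuc inhibition assay: compounds pre-exposed to luciferin/ATP (10 uM each) for 15 min, then purified P. pyralis enzyme at 10 nM added. Read-out: luminescence at 5 min.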

[2] = tested on: Nanoluciferase (engineered Oplophorus gracilirostris luciferase); experiment: Primary Nanoluciferase (NLuc) qHTS assay for identification of artifact compounds. (AID 1845222);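 also: NLuc secreted into diluted conditioned medium of S16 cells; series mostly up to about 54 µM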
How it was run: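 S16 cell supernatant NLuc, 1:55; cpds qHTS; 15 min RT dark; Nano-Glo substrate 1:100, 5 min; luminescence; Hill fit of % inhibition.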

[3] = Primary redox qHTS assay for identification of artifact compounds. (AID 1845223)
How it was run: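 Redox-cycling detection via DTT (250 uM final) oxidation coupled to Amplex Red (25 uM)/HRP (250 mU/mL) in HBSS. 15 min preincubation plus 30 min after DTT, room temperature. Ex/Em 525/598 nm; 4-parameter Hill fit against DMSO and 10 uM DA3003.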

[4] = Primary fluorescence-based thiol-reactive (MSTI) qHTS assay for identification of artifact compounds. (AID 1845221);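 also: series mostly up to about 54 µM; thiol-reactive compounds lower the probe fluorescence signal; nearly all actives have a fitted effect of over 65% in size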
How it was run: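 Probe: MSTI 4 uM, PBS pH 7.4, 2% DMSO. Incubation 1 h, RT, light-protected. Readout fluorescence 525/598 nm.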

[5] = target: Glutathione peroxidase 1 (Homo sapiens) (UniProt P07203); experiment: Primary qHTS Assay for Inhibitors of Recombinant Selenoprotein Glutathione Peroxidase 1 (GPX1) (AID 1845191); also: nearly all actives have a fitted effect of over 65% in size; also: potency is read from the fitted curve at half-maximal effect
How it was run: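 GR-coupled readout: NADPH consumption tracked by fluorescence, ex 340/em 450 nm, at t=0 and after 15 min at RT. Final mix 10 nM GPX1, 1 mM GSH, 0.5 mM CHP, 0.5 mM NADPH, 100 nM GR, 0.01% BSA, following 30 min enzyme–compound preincubation.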

[6] = target: Phospholipid hydroperoxide glutathione peroxidase GPX4 (Homo sapiens) (UniProt P36969); experiment: Primary qHTS Assay for Inhibitors of Recombinant Selenoprotein Glutathione Peroxidase 4 (GPX4) (AID 1845192); also: nearly all actives have a fitted effect of over 65% in size; also: potency is read from the fitted curve at half-maximal effect; as to activity change, negative = inhibition: series mostly up to about 50 µM
How it was run: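 Steps: GPX4 plus compound, 30 min RT; add GR/GSH/NADPH master mix; start with cumene hydroperoxide; read 340/450 nm fluorescence at 0 and 15 min. Finals were 200 nM GPX4, 1 mM GSH, 0.5 mM CHP, 0.5 mM NADPH, 100 nM GR.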

[7] = Quantitative High-Throughput drug screen in 47 multiple myeloma cell lines against the NCATS MIPE library collection: FR4_PLB cell viability assay (AID 1918924; also: nearly all actives have a fitted effect of over 35% in size)
How it was run: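 We plated 500 myeloma cells per well, pinned in MIPE 4.0 compounds, and incubated for 48 hours at 37C. ATP was then quantified with CellTiter-Glo, with DMSO and media-only wells defining 100% and 0%.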

[8] = Quantitative High-Throughput drug screen in 47 multiple myeloma cell lines against the NCATS MIPE library collection: Delta47_JCRB cell viability assay (AID 1918925; also: nearly all actives have a fitted effect of over 45% in size)
How it was run: (§1)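 Inhibition of cell viability is measured here. Each line was plated at 500 cells per well, treated with MIPE 4.0 drugs, kept 48 hours at 37C, then assayed for ATP content by CellTiter-Glo luminescence.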

[9] = Quantitative High-Throughput drug screen in 47 multiple myeloma cell lines against the NCATS MIPE library collection: AMO1_DSMZ cell viability assay (AID 1918927; also: nearly all actives have a fitted effect of over 30% in size)
How it was run: as §1

Glutathione peroxidase 1 (Homo sapiens), sequence (P07203 whole entry, looked up): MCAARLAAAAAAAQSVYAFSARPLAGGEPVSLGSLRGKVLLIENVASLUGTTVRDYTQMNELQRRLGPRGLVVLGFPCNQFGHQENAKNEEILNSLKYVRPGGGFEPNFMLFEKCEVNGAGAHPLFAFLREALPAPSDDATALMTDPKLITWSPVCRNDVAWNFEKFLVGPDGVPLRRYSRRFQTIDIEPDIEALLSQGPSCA
Phospholipid hydroperoxide glutathione peroxidase GPX4 (Homo sapiens), sequence (P36969 whole entry, looked up): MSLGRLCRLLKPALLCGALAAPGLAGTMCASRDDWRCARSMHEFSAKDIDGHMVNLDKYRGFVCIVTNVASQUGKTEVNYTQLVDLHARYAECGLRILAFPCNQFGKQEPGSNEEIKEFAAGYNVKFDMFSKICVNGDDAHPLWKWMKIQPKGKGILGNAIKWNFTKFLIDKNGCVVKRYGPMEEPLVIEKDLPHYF

For `CC(C)N(CCC(C(N)=O)(c1ccccc1)c1ccccn1)C(C)C` (stereo unspecified), the outcome [1] was “inactive”, the outcome [2] was “inactive” and the outcome [3] was “inactive”.
For `CC(NC(C)(C)C)C(=O)c1cccc(Cl)c1` (stereo unspecified), the outcome [1] was “inactive”, the outcome [4] was “inactive” and the outcome [3] was “inactive”.
In the case of `O=c1oc2ccccc2c(O)c1Cc1c(O)c2ccccc2oc1=O`, the Potency [5] is reported as “inactive” and the Potency [6] is reported as “inactive”.
In the case of `O=C1c2ccccc2C(=O)c2ccccc21`, the Potency [5] is reported as “inactive” and the Potency [6] is reported as “inactive”.
In the case of `CCC(C)C(C)(COC(N)=O)COC(N)=O` (stereo unspecified), the Potency [5] is reported as “inactive” and the Potency [6] is reported as “inactive”.
For `CC(C)C[C@H](CN)CC(=O)O`, the Potency [5] was “inactive”, the Potency [6] was “inactive” and the Potency [7] was “inactive”. For the same molecule, the Potency [8] was “inactive” and the Potency [9] was “inactive”.
In the case of `Oc1ccc(Cl)cc1`, the Potency [5] is reported as “inactive” and the Potency [6] is reported as “inactive”.
With `CC(=O)OCC1=C(C(=O)O)N2C(=O)[C@@H](N)[C@H]2SC1` the Potency [5] was 12.8 µM (active), the outcome [1] was “inactive” and the outcome [2] was “inactive”.
In the case of `COC1CC(=C(c2cccs2)c2cccs2)C[N+](C)(C)C1` (stereo unspecified), the Potency [5] is reported as “inactive” and the Potency [6] is reported as “inactive”.
In the case of `Clc1ccc(C(c2ccc(Cl)cc2)C(Cl)(Cl)Cl)cc1`, the Potency [5] is reported as “inactive” and the Potency [6] is reported as “inactive”.
In the case of `C[C@]12CC[C@@H]3c4ccc(OC(=O)N(CCCl)CCCl)cc4CC[C@H]3[C@@H]1CC[C@@H]2OP(=O)(O)O`, the Potency [5] is reported as “inactive”, the Potency [6] is reported as “inactive and 12.6 µM (active)” and the outcome [1] is reported as “inactive”. For the same molecule, the outcome [4] was “inactive”, the outcome [2] was “inactive” and the Potency [8] was “inactive”. For the same molecule, the Potency [9] was “inactive”.
For `CCc1cc2c(s1)-n1c(C)nnc1CN=C2c1ccccc1Cl`, the Potency [5] was “inactive” and the Potency [6] was “inactive”.
In the case of `C=CCN1C[C@H](C)N([C@H](c2ccc(C(=O)N(CC)CC)cc2)c2cccc(OC)c2)C[C@H]1C`, the outcome [5] is reported as “inactive [at 9.52 µM]”, the activity change, negative = inhibition [6] is reported as -0.741% [at 9.73 µM] (inactive) and the outcome [1] is reported as “inactive [at 11.6 µM]”. The activity change, negative = thiol reactive [4] was 24.3% [at 11.5 µM] (inactive), the activity, negative = inhibition [2] was 1.52% [at 11.6 µM] (inactive) and the redox activity (% of DA3003) [3] was 9.33% [at 11.5 µM] (inactive).
